Laboratory results from PubChem BioAssay (Tox21).
A number with no mark means an inactive call. Inconclusive results are not listed. Where a call stands in place of a potency, no number is given. Active and inactive are the calls of the source. Unless noted, calls follow the shape of the dose curve; as a rule, active = well fitted curve in the direction sought with a large enough effect in the repeat runs; inconclusive = weak or mixed curves; inactive = no such curve, though single readings can be large; an effect the other way counts as inactive or inconclusive.

What was measured:
[1] = qHTS assay to identify small molecule HDAC inhibitors (AID 1259364); also: top concentration of the series differs between compounds; nearly all actives have a fitted effect of over 45% in size
Summary of the method: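 Wild-type HCT-116 cells, plated overnight at 37 C, exposed to compounds 2 hr at 37 C; luminogenic HDAC-Glo substrate then added 30 min at room temperature. Luminescence reports relative endogenous class I/II HDAC activity.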

[2] = qHTS assay to identify small molecule HDAC inhibitors - cell viability counter screen (AID 1259365); also: series mostly up to about 92 µM; nearly all actives have a fitted effect of over 50% in size
Summary of the method: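 Wild-type HCT-116 cells, 1,500/well, cultured overnight, then compound-treated 2 h at 37 C. Viability measured as ATP luminescence with CellTiter-Glo after 30 min at room temperature.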

[3] = qHTS assay to identify small molecule agonists of the sonic hedgehog signaling (Shh) pathway - cell viability counter screen (AID 1259366); also: nearly all actives have a fitted effect of over 50% in size
Summary of the method: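 NIH/3T3-derived Gli1-Luc reporter cells, 2,000 per well, received compound after 4 h and were treated about 23 h at 37C. Viability measured in the same wells by CellTiter-Fluor fluorescence after 1 h.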

[4] = qHTS assay to identify small molecule antagonists of the sonic hedgehog signaling (Shh) pathway - cell viability counter screen (AID 1259367); also: nearly all actives have a fitted effect of over 55% in size
Summary of the method: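 Cells: 3T3 Gli1-Luc, 2,000/well, 4 hr pre-incubation. Compounds in DMSO, then conditioned medium. Incubation 24 hr, 37C, 5% CO2. CellTiter-Fluor at 23 hr, 1 hr, fluorescence.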

[5] = qHTS assay to identify small molecule agonists of the sonic hedgehog signaling (Shh) pathway (AID 1259368; calls by dose curve;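 also: NIH/3T3-derived 3T3Gli1-Luc cells carrying a stable Gli1-driven firefly luciferase reporter; series mostly up to about 92 µM; nearly all actives have a fitted effect of over 15% in size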)
Summary of the method: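 NIH/3T3-derived 3T3Gli1-Luc cells with stably integrated Gli1-driven firefly luciferase, 2,000 cells/well, compounds added after 4 hr. Incubated 24 hr at 37C, 5% CO2; luminescence read after 30 min with luciferase reagent at room temperature.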

[6] = qHTS assay to identify small molecule antagonists of the sonic hedgehog signaling (Shh) pathway (AID 1259369; calls by dose curve; also: nearly all actives have a fitted effect of over 45% in size)
Summary of the method: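 NIH/3T3-derived Gli1-Luc reporter cells plated 4 h, dosed with compound, then stimulated with conditioned medium for 24 h at 37 C. Firefly luciferase luminescence read after 30 min with detection reagent at room temperature.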

[7] = target: Estrogen receptor beta (Homo sapiens) (UniProt Q92731); experiment: qHTS assay to identify small molecule agonists of the estrogen receptor beta (ER-beta) signaling pathway (AID 1259377; active = well fitted activation curve with a large enough effect in the signal ratio in the repeat runs, not every such curve was filed as active; the % refers to the signal ratio)
Chain of Estrogen receptor beta (Homo sapiens) (Q92731 whole entry, looked up): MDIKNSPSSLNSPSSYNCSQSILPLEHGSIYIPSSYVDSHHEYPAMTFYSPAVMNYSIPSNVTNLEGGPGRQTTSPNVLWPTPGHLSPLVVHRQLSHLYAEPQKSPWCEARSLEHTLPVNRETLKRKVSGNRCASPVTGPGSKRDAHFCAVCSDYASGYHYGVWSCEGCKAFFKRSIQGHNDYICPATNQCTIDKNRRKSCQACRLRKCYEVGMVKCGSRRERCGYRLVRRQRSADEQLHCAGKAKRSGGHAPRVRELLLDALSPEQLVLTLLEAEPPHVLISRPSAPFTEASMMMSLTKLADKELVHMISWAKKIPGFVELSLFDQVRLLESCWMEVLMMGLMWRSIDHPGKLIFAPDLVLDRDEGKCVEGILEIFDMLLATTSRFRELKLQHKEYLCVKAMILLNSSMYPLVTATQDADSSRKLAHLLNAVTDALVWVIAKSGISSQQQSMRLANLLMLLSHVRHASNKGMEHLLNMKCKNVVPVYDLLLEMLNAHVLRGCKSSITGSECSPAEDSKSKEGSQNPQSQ
Summary of the method: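 ER-beta-UAS-bla HEK293T cells in medium with 2% charcoal-stripped FBS were exposed to compounds for 16 h at 37C. Beta-lactamase reporter activity was read as fluorescence after 2 h with LiveBLAzer B/G FRET substrate at room temperature.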

[8] = target: Estrogen receptor beta (Homo sapiens) (UniProt Q92731); experiment: qHTS assay to identify small molecule antagonists of the estrogen receptor beta (ER-beta) signaling pathway (AID 1259378; active = well fitted inhibition curve with a large enough effect in the signal ratio in the repeat runs, not every such curve was filed as active; the % refers to the signal ratio)
Summary of the method: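 Antagonist mode: compounds added to beta-lactamase reporter HEK293T ER-beta-UAS cells stimulated with E2 (1nM final), 16 hr at 37C. LiveBLAzer B/G FRET substrate, 2 hours room temperature, fluorescence read-out.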

[9] = qHTS assay to identify small molecule agonists of the estrogen receptor beta (ER-beta) signaling pathway - cell viability counter screen (AID 1259380); also: nearly all actives have a fitted effect of over 30% in size
Summary of the method: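 ER-beta-UAS-bla HEK293T cells in medium with 2% charcoal-stripped FBS, pre-incubated 6 hr, then treated 16 hr at 37C. Cytotoxicity read in the same wells by CellTiter-Glo luminescence after 30 min at room temperature.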

[10] = qHTS assay to identify small molecule antagonists of the estrogen receptor beta (ER-beta) signaling pathway - cell viability counter screen (AID 1259382);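 also: HEK293T cells carrying ER-beta-UAS-bla reporter stimulated with estradiol; series mostly up to about 92 µM; nearly all actives have a fitted effect of over 55% in size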
Summary of the method: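 ER-beta-UAS-bla HEK293T cells in 2% charcoal-stripped FBS medium, treated with compound plus 1 nM 17-beta-estradiol for 16 h at 37C. Viability read by CellTiter-Glo luminescence after 30 min at room temperature in the same wells.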

[11] = target: Estrogen receptor (Homo sapiens) (UniProt P03372); experiment: qHTS assay to identify small molecule agonists of the estrogen receptor alpha (ER-alpha) signaling pathway in the presence of an antagonist (AID 1259383; calls by dose curve; also: top concentration of the series differs between compounds; nearly all actives have a fitted effect of over 15% in size)
Chain of Estrogen receptor (Homo sapiens) (P03372 whole entry, looked up): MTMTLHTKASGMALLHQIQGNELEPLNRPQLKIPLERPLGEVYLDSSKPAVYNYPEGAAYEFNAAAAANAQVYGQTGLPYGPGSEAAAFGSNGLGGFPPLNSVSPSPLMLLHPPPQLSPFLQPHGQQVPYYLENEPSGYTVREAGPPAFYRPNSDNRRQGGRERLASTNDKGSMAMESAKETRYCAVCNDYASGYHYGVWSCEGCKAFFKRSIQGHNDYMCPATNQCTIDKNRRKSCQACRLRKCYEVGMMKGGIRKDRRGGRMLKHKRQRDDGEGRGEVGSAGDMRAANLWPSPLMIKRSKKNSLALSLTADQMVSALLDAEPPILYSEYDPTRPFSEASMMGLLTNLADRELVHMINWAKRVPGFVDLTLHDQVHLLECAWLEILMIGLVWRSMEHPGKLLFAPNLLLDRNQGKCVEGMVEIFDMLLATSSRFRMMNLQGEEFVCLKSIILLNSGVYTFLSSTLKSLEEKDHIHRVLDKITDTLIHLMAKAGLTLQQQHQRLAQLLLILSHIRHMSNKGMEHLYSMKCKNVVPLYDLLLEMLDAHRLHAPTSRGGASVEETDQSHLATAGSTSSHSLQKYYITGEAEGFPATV
Summary of the method: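 VM7Luc4E2 cells express endogenous full-length ER-alpha with an ERE-luciferase reporter and were hormone-deprived for 5 days. Compounds at 15 concentrations were added with 10.0nM ICI-182,780 for 22hr at 37C. Luminescence was read with ONE-Glo.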

[12] = qHTS assay to identify small molecule agonists or antagonists of the thyroid stimulating hormone receptor (TSHR) signaling pathway - wild type cell line counter screen (AID 1259384; calls by dose curve)
Summary of the method: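 Counter screen in untransfected Hek293: compounds (15-point titration, triplicate) plus phosphodiesterase inhibitor Ro20-1724 added after 18 h plating; 30 min RT. Intracellular cAMP via competitive d2/cryptate immunoassay, 1 h incubation.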

[13] = target: Thyrotropin receptor (Homo sapiens) (UniProt P16473); experiment: qHTS assay to identify small molecule antagonists of the thyroid stimulating hormone receptor (TSHR) signaling pathway (AID 1259385; calls by dose curve; also: nearly all actives have a fitted effect of over 20% in size)
Chain of Thyrotropin receptor (Homo sapiens) (P16473 whole entry, looked up): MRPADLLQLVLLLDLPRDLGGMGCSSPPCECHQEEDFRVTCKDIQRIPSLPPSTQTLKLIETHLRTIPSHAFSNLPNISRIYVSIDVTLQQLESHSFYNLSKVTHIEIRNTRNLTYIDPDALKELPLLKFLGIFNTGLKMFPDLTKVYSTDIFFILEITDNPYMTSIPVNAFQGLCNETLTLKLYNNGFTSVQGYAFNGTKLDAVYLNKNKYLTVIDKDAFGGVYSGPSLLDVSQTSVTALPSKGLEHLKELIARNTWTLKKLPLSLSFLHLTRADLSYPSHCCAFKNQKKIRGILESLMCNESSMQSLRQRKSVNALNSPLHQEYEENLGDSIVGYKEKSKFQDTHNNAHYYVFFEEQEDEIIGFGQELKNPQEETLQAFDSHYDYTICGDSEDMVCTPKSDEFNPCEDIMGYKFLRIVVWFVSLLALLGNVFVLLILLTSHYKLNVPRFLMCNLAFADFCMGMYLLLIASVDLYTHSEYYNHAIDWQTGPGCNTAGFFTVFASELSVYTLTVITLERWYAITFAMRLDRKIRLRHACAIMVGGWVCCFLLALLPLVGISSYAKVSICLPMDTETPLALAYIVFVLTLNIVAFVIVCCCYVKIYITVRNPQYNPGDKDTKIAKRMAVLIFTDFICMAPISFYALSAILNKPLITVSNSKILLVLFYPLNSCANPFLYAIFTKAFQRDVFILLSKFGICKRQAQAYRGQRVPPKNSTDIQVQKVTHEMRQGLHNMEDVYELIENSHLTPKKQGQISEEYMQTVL
Summary of the method: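 Antagonist mode: compound-treated TSHR-expressing HEK293 cells were stimulated with 1.5 ng/mL TSH (final) in presence of Ro20-1724 for 30 min at RT. HTRF cAMP detection after 1 h; each compound tested at 15 concentrations, triplicate.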

[14] = target: Progesterone receptor (Homo sapiens) (UniProt P06401); experiment: qHTS assay to identify small molecule agonists of the progesterone receptor (PR) signaling pathway (AID 1346784; calls by dose curve; also: nearly all actives have a fitted effect of over 30% in size)
Chain of Progesterone receptor (Homo sapiens) (P06401 whole entry, looked up): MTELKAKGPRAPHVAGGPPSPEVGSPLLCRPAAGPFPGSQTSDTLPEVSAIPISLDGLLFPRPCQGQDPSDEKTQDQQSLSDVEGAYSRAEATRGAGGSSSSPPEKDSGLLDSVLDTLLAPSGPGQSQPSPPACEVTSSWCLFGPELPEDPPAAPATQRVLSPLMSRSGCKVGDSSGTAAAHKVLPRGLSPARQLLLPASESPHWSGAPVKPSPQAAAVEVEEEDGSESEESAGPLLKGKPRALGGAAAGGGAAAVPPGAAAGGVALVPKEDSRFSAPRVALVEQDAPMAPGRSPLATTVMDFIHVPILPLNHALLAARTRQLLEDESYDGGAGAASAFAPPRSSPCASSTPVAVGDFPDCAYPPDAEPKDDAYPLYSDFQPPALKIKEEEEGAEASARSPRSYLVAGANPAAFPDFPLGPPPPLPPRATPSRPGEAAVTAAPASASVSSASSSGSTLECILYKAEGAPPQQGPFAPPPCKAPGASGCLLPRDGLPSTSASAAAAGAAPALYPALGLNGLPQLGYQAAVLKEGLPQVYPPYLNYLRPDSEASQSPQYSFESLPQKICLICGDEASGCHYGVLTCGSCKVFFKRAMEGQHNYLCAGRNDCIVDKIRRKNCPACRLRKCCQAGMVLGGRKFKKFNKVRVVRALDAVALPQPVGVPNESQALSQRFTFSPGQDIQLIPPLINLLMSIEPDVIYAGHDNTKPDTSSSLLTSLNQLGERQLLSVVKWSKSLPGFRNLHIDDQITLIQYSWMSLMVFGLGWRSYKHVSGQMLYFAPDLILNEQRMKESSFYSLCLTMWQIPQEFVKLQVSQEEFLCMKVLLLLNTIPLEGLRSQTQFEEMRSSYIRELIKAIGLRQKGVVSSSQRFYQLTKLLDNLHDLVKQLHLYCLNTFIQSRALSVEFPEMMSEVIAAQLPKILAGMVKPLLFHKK
Summary of the method: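 PR-UAS-bla HEK 293T cells (beta-lactamase reporter under UAS) in 2% charcoal-stripped FBS, dosed with 23 nL compound after 6 hr, incubated 16hr at 37C. LiveBLAzer B/G FRET substrate added, fluorescence read after 2 hours.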

[15] = target: Progesterone receptor (Homo sapiens) (UniProt P06401); experiment: qHTS assay to identify small molecule antagonists of the progesterone receptor (PR) signaling pathway (AID 1346795; active = well fitted inhibition curve with a large enough effect in the signal ratio in the repeat runs, not every such curve was filed as active; the % refers to the signal ratio)
Summary of the method: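 PR-UAS-bla HEK293T cells with beta-lactamase reporter under UAS control, in 2% charcoal-stripped FBS, treated with compounds plus 1 nM promegestone (R5020, final) for 16 hr at 37C. Read-out: FRET beta-lactamase substrate fluorescence after 2 hr at room temperature.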

[16] = qHTS assay to identify small molecule antagonists of the progesterone receptor (PR) signaling pathway - cell viability counter screen (AID 1346798); also: nearly all actives have a fitted effect of over 50% in size; also: potency is read from the fitted curve at half-maximal effect
Summary of the method: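 PR-UAS-bla HEK293T cells, 3,000/well in 2% charcoal-stripped FBS medium, dosed with compounds plus R5020 agonist and incubated 16 h at 37C. Viability then measured in the same wells by CellTiter-Glo luminescence after 30 min at RT.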

[17] = qHTS assay to identify small molecule agonists of the progesterone receptor (PR) signaling pathway - cell viability counter screen (AID 1346799; calls by dose curve; also: nearly all actives have a fitted effect of over 45% in size; also: potency is read from the fitted curve at half-maximal effect)
Summary of the method: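 Counter screen in the PR-UAS-bla HEK293T wells (2% charcoal-stripped FBS, 16 h compound exposure at 37 C) after the bla read. CellTiter-Glo added, 30 min at room temperature, luminescence read as cell viability.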

[18] = qHTS assay to identify small molecule antagonists of the TGF-beta/Smad signaling pathway - cell viability counter screen (AID 1346824); also: nearly all actives have a fitted effect of over 50% in size
Summary of the method: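 Cytotoxicity counter-screen run in the same wells as the beta-lactamase Smad reporter read: CellTiter-Glo luminescence after 30 min at room temperature. HEK 293T SBE-bla cells had 5 hr compound exposure at 37 C with TGF-beta1 (0.25 ng/mL stock).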

[19] = qHTS assay to identify small molecule agonists of the androgen receptor (AR) signaling pathway in the presence of an antagonist - cell viability counter screen (AID 1259379);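 also: MDA-kb2 human breast cancer cells carrying an MMTV luciferase reporter; series mostly up to about 92 µM; nearly all actives have a fitted effect of over 25% in size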
Summary of the method: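 MDA-kb2 cells (MMTV-luciferase, AR/GR), 3,000/well, 5 h attachment, then 3.0 µM nilutamide (final) and compounds at 15 concentrations. Viability by CellTiter-Fluor fluorescence after 16 h at 37 °C, 0% CO2, in the reporter wells.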

[20] = qHTS assay to identify small molecule agonists of the estrogen receptor alpha (ER-alpha) signaling pathway in the presence of an antagonist - cell viability counter screen (AID 1259386);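 also: series mostly up to about 92 µM; cells exposed to compounds for 22 h at 37 °C before the viability read; nearly all actives have a fitted effect of over 30% in size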
Summary of the method: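 Cell viability in VM7Luc4E2 cells (endogenous full-length ER-alpha) measured by CellTiter-Fluor fluorescence in the same wells as the luciferase screen. Cells pre-cultured 5 days in charcoal-stripped serum, then treated 22 h with compounds at 15 concentrations plus 10.0nM ICI-182,780.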

SMILES: CCN(Cc1cccc(S(=O)(=O)O)c1)c1ccccc1
- Potency [1]: inactive
- outcome [2]: inactive
- Potency [3]: inactive
- Potency [4]: inactive
- outcome [5]: inactive
- Potency [6]: inactive
- Potency [7]: inactive
- outcome [8]: inactive
- outcome [9]: inactive
- outcome [10]: inactive
- outcome [11]: inactive
- outcome [12]: inactive
- outcome [13]: inactive
- Potency [14]: inactive
- Potency [15]: inactive
- Potency [16]: inactive
- Potency [17]: inactive
- outcome [18]: inactive

SMILES: CCCCOC(=O)[C@@H](C)Oc1ccc(Oc2ccc(C(F)(F)F)cn2)cc1
- Potency [1]: inactive
- outcome [2]: inactive
- Potency [3]: inactive
- Potency [4]: inactive
- outcome [5]: inactive
- Potency [6]: inactive
- Potency [7]: inactive
- outcome [8]: inactive
- Potency [19]: inactive
- outcome [9]: inactive
- outcome [10]: inactive
- outcome [11]: inactive
- Potency [20]: inactive
- Potency [15]: inactive
- Potency [17]: inactive
- outcome [18]: inactive

SMILES: O=C1CC[C@H](C(=O)N2CCCCC2)N1
- Potency [1]: inactive
- outcome [2]: inactive
- Potency [3]: inactive
- Potency [4]: inactive
- outcome [5]: inactive
- Potency [6]: inactive
- Potency [7]: inactive
- outcome [8]: inactive
- Potency [19]: inactive
- outcome [11]: inactive
- outcome [12]: inactive
- outcome [13]: inactive
- Potency [20]: inactive
- Potency [16]: inactive
- Potency [17]: inactive
- outcome [18]: inactive

SMILES: CCc1nccnc1C
- Potency [1]: inactive
- outcome [2]: inactive
- Potency [3]: inactive
- Potency [4]: inactive
- outcome [5]: inactive
- Potency [6]: inactive
- Potency [7]: inactive
- outcome [8]: inactive
- Potency [19]: inactive
- outcome [9]: inactive
- outcome [11]: inactive
- outcome [13]: inactive
- Potency [20]: inactive
- Potency [14]: inactive
- Potency [16]: inactive
- Potency [17]: inactive
- outcome [18]: inactive

SMILES: CNC(=O)NC
- Potency [1]: inactive
- outcome [2]: inactive
- Potency [3]: inactive
- Potency [4]: inactive
- outcome [5]: inactive
- Potency [6]: inactive
- Potency [7]: inactive
- outcome [8]: inactive
- outcome [9]: inactive
- outcome [10]: inactive
- outcome [11]: inactive
- outcome [13]: inactive
- Potency [20]: inactive
- Potency [14]: inactive
- Potency [15]: inactive
- Potency [16]: inactive
- Potency [17]: inactive

SMILES: CC(C)(C)NCCO
- Potency [1]: inactive
- outcome [2]: inactive
- Potency [3]: inactive
- Potency [4]: inactive
- outcome [5]: inactive
- Potency [6]: inactive
- Potency [7]: inactive
- outcome [8]: inactive
- outcome [9]: inactive
- outcome [10]: inactive
- outcome [11]: inactive
- Potency [20]: inactive
- Potency [14]: inactive
- Potency [16]: 30.6 µM (active)
- Potency [17]: 48.6 µM (active)
- outcome [18]: inactive

SMILES: CC(Cl)COP(=O)(OCC(C)Cl)OCC(C)Cl (stereo unspecified)
- Potency [1]: inactive
- outcome [2]: inactive
- Potency [3]: inactive
- Potency [4]: inactive
- outcome [5]: inactive
- Potency [6]: inactive
- Potency [7]: inactive
- outcome [8]: inactive
- outcome [9]: inactive
- outcome [10]: inactive
- outcome [11]: inactive
- outcome [12]: inactive
- outcome [13]: inactive
- Potency [20]: inactive
- Potency [17]: inactive
- outcome [18]: inactive
